Assay outcomes as filed in PubChem.
SUMO Mot1 rescue: SUMOylation pathway inhibition by Mot1-301 growth rescue. S. cerevisiae Mot1-301 growth rescue, ATP luminescence, 38.5C; percent above DMSO median, 100 means doubled. growth rescue, % at 18.8 µM. actives 1% (n = 320,000). AID 2716;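 active = every valid replicate shows activation above 250% relative to neutral control wells; inactive = the rest, any valid replicate at or below 250%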
ALR H2O2 inh: human ALR oxidase inhibition via reduced H2O2 | purified ALR, DTT oxidation, H2O2 HRP-luminol luminescence | inhibition, % (concentration not given with the values) | actives 3.8% (n = 290,000) | AID 485317;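 active = mean replicate inhibition above about 79%, with every replicate also reaching it, limit read from the data; inconclusive = only one of the two criteria met; inactive = mean below limit and not every replicate reaching it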
Target sequence (P55789 whole entry, looked up): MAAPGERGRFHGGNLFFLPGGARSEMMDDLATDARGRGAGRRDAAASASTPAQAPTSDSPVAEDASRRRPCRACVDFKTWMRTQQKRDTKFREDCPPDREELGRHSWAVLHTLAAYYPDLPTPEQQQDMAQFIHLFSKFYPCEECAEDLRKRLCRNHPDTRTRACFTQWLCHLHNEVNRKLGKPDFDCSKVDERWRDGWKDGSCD
AI-2 QS modul: modulates the Vibrio harveyi AI-2 quorum sensing system | Vibrio harveyi JMH597 AI-2 luminescence/OD600 ratio, 9 h; hits give low values; strain lacks LuxN and CqsS sensors; 0 = neutral-control median | activity change, % at 7.5 µM | actives 0.4% (n = 300,000) | AID 2094; in the data active = activity change below about -75%, passing the limit was not always enough; inconclusive = no clear call, values can overlap the other calls;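 also: luminescence divided by OD600 gain over 9 h not by final OD600 alone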
HIF act: HIF pathway transcriptional activation | U2OS HRE-luciferase reporter, luminescence; normalized: DMSO 0%, desferrioxamine 100% | activation, % at 7.5 µM (by protocol) | actives 0.32% (n = 300,000);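 active = mean activation of at least 10% of the iron chelator positive control signal, with at least half of replicates also reaching 10%; inconclusive = mean and replicate majority disagree about reaching 10%; inactive = mean and most replicates under 10%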
JMH597 growth: retest: inhibitors of Vibrio harveyi JMH597 growth | growth inhibition, % at 7.5 µM | OD600 absorbance, 9 h; lacks LuxN and CqsS sensors | AID 2726 | shares compounds with AI-2 QS modul | actives 1% (n = 750);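 active = every replicate shows growth inhibition above 50%; inconclusive = at least half, but not all, replicates pass that cutoff; inactive = fewer than half of replicates pass it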
BB721 lum counter: retest counter-screen: BB721 constitutive quorum sensing luminescence decrease | actives 95% (n = 750) | shares compounds with AI-2 QS modul | inhibition, % at 7.5 µM | Vibrio harveyi BB721 luminescence, 9 h;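 active = inhibition above about 80% in every replicate, not just on average, limit read from the data; inconclusive = at least half of replicates past the limit, but not all; inactive = fewer than half of replicates past the limit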
BB721 growth: retest: blocks Vibrio harveyi BB721 growth | shares compounds with AI-2 QS modul | OD600 absorbance, 9 h | growth inhibition, % at 7.5 µM | actives 3% (n = 750) | AID 2728;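 active = every replicate shows growth inhibition above 50%; inconclusive = at least half but not all replicates above 50% inhibition; inactive = under half of replicates above 50% inhibition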
AI-2 QS JMH597: Vibrio harveyi AI-2 signaling luminescence modulation – JMH597 strain, confirmation | shares compounds with AI-2 QS modul | Vibrio harveyi JMH597 AI-2 quorum sensing luminescence, 9 h; luxN and CqsS knockout, AI-2 only | inhibition, % at 7.5 µM | actives 97% (n = 750);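 active = every replicate shows more than 75% inhibition of signal versus neutral control wells; inconclusive = half to three quarters of replicates exceed 75% inhibition; inactive = fewer than half of replicates exceed 75% inhibition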
Hits are given with their value; n = inactive; u = inconclusive; x = not tested or not shown. Shown are actives, neighbours in structure and some others; about 4.8% of the full set was active somewhere.

SMILES	SUMO Mot1 rescue	ALR H2O2 inh	AI-2 QS modul	HIF act	JMH597 growth	BB721 lum counter	BB721 growth	AI-2 QS JMH597
CC(CNC(=O)c1cc(COc2c(F)cccc2F)on1)Oc1cccnc1 (configuration not stated)	n	n	-91	n	n	94	n	96
CC1(c2ccc3c(c2)OCCO3)NC(=O)N(CC(=O)Nc2ccccc2)C1=O (configuration not stated)	n	n	x	x	x	x	x	x
Cn1cnc(S(=O)(=O)Nc2ccc(OC(F)(F)F)cc2)c1	x	n	u	n	n	n	n	88
O=C(CN1C(=O)NC2(CCc3ccccc32)C1=O)Nc1cccc(F)c1 (configuration not stated)	n	n	-84	n	n	92	n	95
CCCCNC(=O)COC(=O)c1ccc(NS(=O)(=O)c2ccc3c(c2)OCCO3)cc1	n	n	-92.4	n	n	97.5	n	99.3
COc1ccc(NC(=O)CSc2nnc(-c3cccs3)n2N)cc1S(N)(=O)=O	n	n	x	x	x	x	x	x
O=S(=O)(c1cccs1)N1CCN(CC(O)COc2cccc(Br)c2)CC1 (configuration not stated)	n	n	-81.5	n	n	87.7	n	92.9
Cc1ccccc1NCCC(=O)Nc1ccc(F)cc1	n	99	-87	n	n	95	n	97
CN(c1ccccc1)S(=O)(=O)c1nnc(NC(=O)C2CCCCC2)s1	n	n	n	n	x	x	x	x
O=C(Nc1ccccc1F)N1CCc2ccccc2C1	n	n	n	n	x	x	x	x
C=CCN1C(=O)/C(=C2/Sc3ccccc3N2CC)SC1=S	n	n	n	n	x	x	x	x
CCN(CC(=O)Nc1ccc2c(c1)OCCO2)S(=O)(=O)c1ccc(F)cc1	n	n	n	n	x	x	x	x
O=C(COc1cccc(C(F)(F)F)c1)Nc1ccc(S(=O)(=O)N2CCCC2)cc1	n	x	-93	n	n	98	n	u
c1ccc(OCc2cc(-c3ccccc3)no2)cc1	n	n	-96.3	n	n	99.5	n	99.6
CC(=O)Nc1ccc(NC(=O)C(C)OC(=O)c2ccc3c(c2)OCCO3)cc1 (configuration not stated)	n	x	n	n	x	x	x	x
O=C(c1cn(Cc2ccccc2)nc1-c1ccccc1)N1CCN(c2ccccn2)CC1	n	n	x	x	x	x	x	x
CC(=O)N1c2ccc(S(=O)(=O)NCC3CCC(C(=O)N4CC(C)CC(C)C4)CC3)cc2CC1C (configuration not stated)	n	n	n	n	x	x	x	x
Cc1ccc(S(=O)(=O)Nc2ccc3c(c2)ncn3C(C)(C)C)cc1	n	n	n	n	x	x	x	x
CC(C)CCOc1ccc(C(=O)NCC(c2ccco2)N(C)C)cc1 (configuration not stated)	n	n	n	n	x	x	x	x
CCCCC(=O)NC(=S)Nc1ccc(S(=O)(=O)N2CCCC2)cc1	x	n	-84	n	n	86	n	92
Cc1cc(C(=O)CCC(=O)NCc2ccccc2F)c(C)s1	n	x	n	n	x	x	x	x
C[N+](C)(C)C[C@H](O)CC(=O)[O-]	n	n	n	n	x	x	x	x
O=C(CSc1ncc(-c2ccccc2)[nH]1)Nc1ccccc1	n	99	-82	x	n	93	n	94
COc1cccc(OC)c1C(=O)Nc1ccccc1C(=O)N1CCCCCC1	n	n	n	n	x	x	x	x
COc1cc(NS(=O)(=O)c2ccc(NC(=O)/C=C/c3ccc([N+](=O)[O-])cc3)cc2)ncn1	n	n	n	n	x	x	x	x
SMILES	SUMO Mot1 rescue	ALR H2O2 inh	AI-2 QS modul	HIF act	JMH597 growth	BB721 lum counter	BB721 growth	AI-2 QS JMH597
COc1ccc(C2(C)NC(=O)N(CC(=O)Nc3ccc(S(=O)(=O)N4CCCC4)cc3)C2=O)cc1 (configuration not stated)	n	n	-90	n	n	89	n	94
CCOc1ccc(NC(=O)C2CCN(S(=O)(=O)c3cccnc3)CC2)cc1	n	n	-86	n	n	95	n	97
CSc1ncccc1C(=O)OCC(=O)Nc1ccc(S(=O)(=O)N2CCCC2)cc1	n	n	-92	n	n	98	n	99
Cc1cc(C)c(S(=O)(=O)NCC(=O)NCc2cc(=O)n(C)c(=O)n2C)c(C)c1	n	n	n	n	x	x	x	x
Cc1ccccc1C(=O)N1CCC(C(=O)OCc2ccccn2)CC1	n	n	x	x	x	x	x	x
COC(=O)N/N=C/c1ccc(Oc2ccccc2)cc1	n	n	-85.3	n	n	94.7	n	95.5
COc1cc(/C=N/NC(=O)Cn2nnc3ccccc32)ccc1O	n	92.2	-87.1	n	n	94.4	n	96.1
Oc1oc(-c2ccccc2)nc1C=NCc1ccccc1	n	n	u	n	n	92.9	n	95.3
Clc1ccc(-c2noc(COc3ccccc3)n2)cc1	n	n	u	n	n	86.1	n	93.7
COc1cc(/C=N\NC(=O)Cn2nnc3ccccc32)cc(OC)c1OC	n	n	-87.1	n	n	92.7	n	95.9
CCc1ccc(N2CC(C(=O)OCC(=O)Nc3ccc([N+](=O)[O-])cc3)CC2=O)cc1 (configuration not stated)	n	n	x	x	x	x	x	x
CCN(c1ccc(NC(=O)CN2C(=O)NC3(CCOc4ccccc43)C2=O)cc1)C(C)C (configuration not stated)	n	x	-82	n	n	u	n	90
COc1ccc(CC(=O)O/N=C(\N)c2ccc(OC)cc2)cc1	n	n	-94.0	n	n	96.6	n	97.9
O=S(=O)(NCc1ccccc1)c1ccc(NC(=S)NCc2ccco2)cc1	n	n	-97.4	n	n	99.7	n	99.8
COc1cccc(/C=C/C(=O)NCc2ccc3c(c2)OCO3)c1	n	x	-85.6	n	n	94.8	n	95.7
Cc1ccc(CNc2oc(-c3ccco3)nc2C#N)cc1	n	n	-86	n	n	95	n	98
Cc1ccc(C)c(-n2c(-c3cccnc3)n[nH]c2=S)c1	n	n	n	n	x	x	x	x
CCCc1ccc2oc(C(=O)N3CCN(C4CCS(=O)(=O)C4)CC3)c(C)c2c1 (configuration not stated)	n	n	n	n	x	x	x	x
CCOc1ccc(S(=O)(=O)N2CCC(C(=O)NC3CC3)CC2)cc1Cl	n	n	n	n	x	x	x	x
Cc1ccc(/C=N/Nc2ccc(C(=O)O)cc2)o1	n	98.4	-90.7	n	n	97.3	n	97.7
Cc1ccc(CNC(=O)/C=C/c2cccs2)cc1	n	n	-96.2	n	n	98.6	n	99.0
CCC(NC(=O)c1ccccc1NC(=O)c1ccco1)C(=O)O (configuration not stated)	n	n	n	x	x	x	x	x
